# Screening results as filed in PubChem BioAssay.
# TDP1 inh – qHTS Assay for Inhibitors of Tyrosyl-DNA Phosphodiesterase (TDP1) | Potency, µM (doses to about 130 µM), usual class: inhibitors | recombinant TDP1, AlphaScreen DNA substrate cleavage | Tyrosyl-DNA phosphodiesterase 1 (Homo sapiens), Q9NUW8 | AID 485290, 2010 | 0.28% of 350,000 active; also: nearly all actives have a fitted effect of over 40% in size
#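 Here, a 5' biotin and 3' phosphotyrosine-FITC DNA oligonucleotide reports Tdp1 activity: intact substrate bridges AlphaScreen beads, while cleavage leaves a 3' phosphate and drops signal. All incubations at room temperature.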
# DT40 TDP1 no CPT – qHTS for Inhibitors of human tyrosyl-DNA phosphodiesterase 1 (TDP1): qHTS in cells in absence of CPT. DT40 Tdp1-/- hTDP1 cells, no CPT, ATP luminescence, 48 h. Potency, µM (highest dose often 46.2 µM), usual class: inhibitors. 15% of 420,000 active; also: nearly all actives have a fitted effect of over 55% in size
#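 A cellular qHTS used chicken DT40 cells lacking endogenous Tdp1 but carrying stably transfected human TDP1. Compounds were applied without camptothecin, and cell growth kinetics were judged by ATP-dependent luminescence after ≥48 hr.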
# TDP1 cell CPT – qHTS for Inhibitors of human tyrosyl-DNA phosphodiesterase 1 (TDP1): qHTS in cells in presence of CPT; chicken DT40 Tdp1-/-;hTDP1 cells + 20 nM CPT, ATP luminescence, 48 h; AID 686979, 2013; Potency, µM (titrated, usually from 46.2 µM), most hits filed as inhibitors; 12% of 420,000 active; also: nearly all actives have a fitted effect of over 55% in size
#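 Cell growth measured by CellTiter-Glo luminescence after a minimum 48 h, 37 C compound exposure with 20 nM CPT in Tdp1-knockout DT40 cells stably expressing hTDP1, seeded 400/well; qHTS titration format.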
# Gal4-VP16 FLuc – VP16 counterscreen qHTS for inhibitors of ROR gamma transcriptional activity; 3.5% of 310,000 active; Drosophila S2 Gal4-VP16 UAS-luciferase, luminescence, 20 h; Potency, µM (doses to about 53.6 µM), actives largely listed as inhibitors;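 also: Gal4-VP16 expression switched on by copper sulfate through the metallothionein promoter; nearly all actives have a fitted effect of over 50% in size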
# RORgamma inh – qHTS for inhibitors of ROR gamma transcriptional activity; Nuclear receptor ROR-gamma (Mus musculus), P51450; Drosophila S2 Gal4-RORgamma UAS-luciferase reporter, 20 h; Potency, µM (doses to about 53.6 µM), usual class: inhibitors; 5.4% of 310,000 active; also: nearly all actives have a fitted effect of over 60% in size
# Target sequence (P51450 whole entry, looked up, the tested form may be a part): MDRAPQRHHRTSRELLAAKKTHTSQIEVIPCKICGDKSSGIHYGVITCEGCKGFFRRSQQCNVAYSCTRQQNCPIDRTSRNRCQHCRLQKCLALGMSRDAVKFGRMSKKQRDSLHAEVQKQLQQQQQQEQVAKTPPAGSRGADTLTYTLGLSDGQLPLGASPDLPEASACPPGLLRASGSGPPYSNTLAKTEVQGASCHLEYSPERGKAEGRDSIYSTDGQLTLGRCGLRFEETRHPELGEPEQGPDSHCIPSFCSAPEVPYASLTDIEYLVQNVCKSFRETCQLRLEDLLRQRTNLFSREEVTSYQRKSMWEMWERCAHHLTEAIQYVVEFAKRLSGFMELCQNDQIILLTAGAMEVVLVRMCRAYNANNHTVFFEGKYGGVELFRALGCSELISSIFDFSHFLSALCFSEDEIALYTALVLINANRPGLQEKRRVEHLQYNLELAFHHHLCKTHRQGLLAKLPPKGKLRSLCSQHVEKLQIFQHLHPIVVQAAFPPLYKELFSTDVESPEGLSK
#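 Luciferase reporter read in Schneider cells carrying Gal4-RORγ (mouse) and UAS-Photinus luciferase; cells given compound 1 h before 700 uM copper sulfate induction, then incubated 20 h at ambient temperature.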
# A number is an active result; . = inactive; ? = inconclusive; / = no result shown; ! = not confirmed by another sample; [ ] = dose if it differs, or a comment. In the library only some 19% were active in any assay of this set; here they are far more common. Calls follow the shape of the dose curve; as a rule, active = well fitted curve in the direction sought with a large enough effect; inconclusive = small, poorly fitted or top-dose-only effect, or another doubt; inactive = no such curve, though single readings can be large; an effect the other way counts as inactive or inconclusive.
SMILES,TDP1 inh,DT40 TDP1 no CPT,TDP1 cell CPT,Gal4-VP16 FLuc,RORgamma inh
O=C(NC(=S)Nc1ccccc1Br)C1CCCCC1,.,16µM,18µM,/,/
COC(=O)C1=C(C)N(Cc2ccccc2)C(=NCc2cccc(Cl)c2)N[C@H]1c1cccc(F)c1,.,3.66µM,2.59µM,?,?
CN(C)CCCn1c(NC(=O)C2CCCCC2)nc2ccccc21,.,.,?,/,.[0.365 µM]
O=C(Nc1ccc(N2CCN(C(=O)c3ccco3)CC2)c(Cl)c1)c1cc2ccccc2o1,.,8.2µM,4.11µM,.,?
CC(c1ccccc1)N1C(=O)c2cccnc2C1=O (stereo unspecified),/,.,.,.,.
COc1ccc2c(c1)N(C)/C(=C1/SC(=NCc3ccccc3)N(c3ccccc3)C1=O)S2,.,?,.,.,.
C=CCc1cc(/C=C/c2nc(O)c([N+](=O)[O-])c(=O)[nH]2)cc(OC)c1O,?,.,.,.,.
Cc1ccc(-n2c(O)c(/C=N/NC(=O)C3COc4ccccc4O3)c3ccccc3c2=O)cc1 (stereo unspecified),.,26µM,?,3.2µM,4µM
Cc1c(Cl)cccc1NC(=O)Nc1nnc(N(C)C2CCCCC2)s1,.,16µM,15µM,/,/
Cc1ccc(Sc2ncnc(N)c2[N+](=O)[O-])cc1,.,?,.,.,.
Cc1cccc(/C=C/C(=O)c2ccc([N+](=O)[O-])o2)c1,.,0.65µM,0.58µM,/,/
CCN(CC)CCCn1c2c(c(SCC(=O)Nc3cc(OC)cc(OC)c3)nc1=O)CCC2,/,18µM,?,/,/
CCN(CC)C(=O)c1ccc(-c2nnc(Nc3ccc(C(=O)N(C)C)cc3)c3ccccc23)cc1,/,16µM,?,.,?
Cc1ccc(Cn2c(O)c(N=NC(=S)Nc3ccccc3F)c3cc(S(=O)(=O)N4CCOCC4)ccc32)cc1,.,2.06µM,3.66µM,?,2µM
CCCCSCCCNC(=O)c1ccc2c(c1)N(CC)C(=O)c1ccccc1S2=O (stereo unspecified),/,?,18µM,.,?
O=C1NCCC/C1=N\Nc1ccc(Br)cc1,.,.,.,.,?
CCOC(=O)Cc1csc(NC(=O)c2cnc3sc(C)cn3c2=O)n1,.,21µM,?,.,.
CCC(=O)N1CCc2cc(Br)cc(S(=O)(=O)N3CCCC(C(=O)Nc4cccc(C)c4C)C3)c21 (stereo unspecified),.,?,?,/,/
COCCN(CC1CCCN(C2Cc3ccccc3C2)C1)C(=O)CCC(N)=O (stereo unspecified),/,?,.,.,.
COc1cccc(-c2cc(C(F)(F)F)nc(NCc3ccc(F)cc3)n2)c1,.,?,?,/,/
O=C(Nc1nc(-c2ccc(S(=O)(=O)N3CCCCCC3)cc2)cs1)c1cccs1,.,20.6µM,?,.,.
O=Cc1c(N2CCN(CCO)CC2)nc2ccccn2c1=O,/,.,.,.,.
Cc1cccc(N(C)S(=O)(=O)c2nnc(NC(=O)c3cccs3)s2)c1,.,?,.,/,/
COc1c(C)cccc1C(=O)NC(=S)Nc1cccc2nsnc12,.,.,.,.,.
COc1ccc(-c2cc(C(=O)N3CCN(c4ccccc4)CC3)no2)cc1,.,21µM!,18µM!,.,.
SMILES,TDP1 inh,DT40 TDP1 no CPT,TDP1 cell CPT,Gal4-VP16 FLuc,RORgamma inh
C=CCC[C@H](Cc1ccc(F)cc1)C(=O)OC[C@H](Cc1c[nH]c2ccccc12)NC(=O)[C@@H](CC=C)CC(=O)NCCO,.,?,?,/,/
Cc1oc(-c2cccc(Cl)c2)nc1Cn1c(SCc2ccc(F)cc2)nc2cccnc21,.,26µM,26µM,/,/
[O-][N+](=Cc1ccccc1)c1ccc(Cl)cc1,/,20.6µM,6.51µM,/,/
COc1ccc(-c2cc(C3CCN(C(=O)OC(C)(C)C)CC3)[nH]n2)cc1,.,?,?,.,.
O=C(NCc1cccnc1)c1cc(C2CCCN(S(=O)(=O)c3ccccc3)C2)on1 (stereo unspecified),/,.,.,/,/
OCCOCCn1c(C2CCCN2c2nc(-c3ccc(F)cc3)cs2)nc2cc(Cl)c(Cl)cc21 (stereo unspecified),/,21µM,?,/,/
Cc1ccc(C(=O)Nc2sc(C)c(-c3ccccc3)c2C(N)=O)cc1[N+](=O)[O-],.,18.4µM,13µM,.,.
c1ccc(-c2cn(-c3ccccc3)c3ncnc(N4CCCCC4)c23)cc1,.,18µM,9.2µM,.,.
CCCC(=O)NC(C)c1nc2ccccc2[nH]1 (stereo unspecified),.,.,.,.,.
